# Assay outcomes deposited in PubChem BioAssay by National Center for Advancing Translational Sciences (NCATS).
# This is a sample that favours compounds with a hit; in the whole collection about 3% have one here.
# p53null 39C kill: selectivity test: cytotoxicity in p53 null cells, nonpermissive temperature; H1299 p53-null (neo) cells, 39C, ATPlite viability, 24 h; actives 0.97% (n = 55,000); Potency, µM (top dose mostly 46.1 µM), for the others: at the highest dose activity, negative = cell killing, most hits filed as cytotoxic;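 also: potency is read from the fitted curve at half-maximal effect; 0% = DMSO only and -100% = full killing by 100 µM tamoxifen; nearly all actives have a fitted effect of over 50% in size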
#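 H1299 lung cancer cells, p53-null (H1299-neo) or expressing p53 A138V (H1299-p53A138V), were plated overnight at 37C, then exposed to compounds at up to 46 uM for 24 hr at 39C. Viability was read by ATP-based luminescence.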
# PMP22 txn: modulators of PMP22 gene transcription in S16 Schwann cells | S16 Pmp22-F2sN Schwann cells, FLuc/NLuc coincidence luminescence, 24 h | Potency, µM (highest dose often 57.5 µM), without a hit: at the highest dose activity change, negative = inhibition, most hits filed as inhibitors | actives 2% (n = 43,000) | AID 1508649; active = clear falling dose curves in both reporters; inconclusive = both reporters move, but less clearly or upward; inactive = either reporter flat; the % is the NLuc reporter signal; also: potency is read from the fitted curve at half-maximal effect; % is scaled to controls: 0 for no effect and ±100 for the full control effect
#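 S16(c9) Schwann cells with FLuc/NLuc coincidence reporter in the Pmp22 3' UTR; compounds pin-transferred, 24 h at 37C. Dual-luciferase read: FLuc first, then NLuc after Stop&Glo, each 10 min at room temperature.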
# pS6 MEF inh: mTORC1 pathway inhibition measured by phospho-rpS6; Potency, µM (highest dose often 38.3 µM), without a hit: top-dose activity change, negative = inhibition, hits mostly inhibitors; actives 0.78% (n = 44,000); Tsc2-/- p53-/- MEF, phospho-rpS6 immunofluorescence/PI, 24 h;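 also: potency is read from the fitted curve at half-maximal effect; plate controls were DMSO for no effect and rapamycin for full effect; nearly all actives have a fitted effect of over 50% in size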
#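 Tsc2-/-, p53-/- mouse embryonic fibroblasts (empty-vector line) exposed to compound 24 hrs at 37 C, fixed, immunostained for phospho-rpS6 and counterstained with propidium iodide. Acumen laser scanning gives % positive cells from Alexa 488/PI ratio, thresholded using 7.5 nM rapamycin; PI count gives viability.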
# OvCa metastasis: ovarian cancer metastasis inhibition, 3D TME model. AID 1963576. SKOV3ip1-GFP adhesion/invasion on 3D omental model, fluorescence. Potency, µM (highest dose often 45.8 µM), for the others: top-dose activity change, negative = inhibition, actives largely listed as inhibitors. actives 0.1% (n = 46,000);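 also: potency is read from the fitted curve at half-maximal effect; plate controls were DMSO wells for no effect and tomatine positive control wells for full effect; nearly all actives have a fitted effect of over 65% in size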
#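 qHTS, 4-pt dose (0.36-46 umol/L); SKOV3ip1-GFP, 1,200 cells/well, no FBS; primary omental fibroblast/mesothelial co-culture 48 h pre-grown; 2 h RT + 16 h 37 C; PBS wash, 4% PFA; GFP count 488/509 nm.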
# p53null 32C tox: p53 null cell cytotoxicity, permissive temperature; H1299-neo p53 null cells, ATP luminescence, 24 h, 32C; Potency, µM (top dose mostly 46.1 µM), without a hit: at the top dose activity change, negative = cytotoxicity, most hits filed as cytotoxic; actives 0.62% (n = 55,000);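 also: potency is read from the fitted curve at half-maximal effect; 0% = DMSO only and -100% = full killing by 100 µM tamoxifen; nearly all actives have a fitted effect of over 55% in size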
#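 ATP-content luminescence in p53-null H1299-neo cells after 24 h compound exposure (up to 46 uM) at 32C permissive temperature; 0% and 100% killing set by DMSO and 100 uM tamoxifen; Hill-equation AC50.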
# S16 viability: S16 Schwann cell cytotoxicity | S16 Pmp22-F2sN Schwann cells viability, CellTiter-Glo, 24 h | Potency, µM (series often up to 57.5 µM), inactives show at the highest dose activity change, negative = cytotoxicity, actives largely listed as cytotoxic | actives 0.48% (n = 43,000) | AID 1508642; also: potency is read from the fitted curve at half-maximal effect; % is scaled to controls: 0 for no effect and ±100 for the full control effect; nearly all actives have a fitted effect of over 65% in size
#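 Viability was measured by CellTiter-Glo luminescence (15 min, room temperature). This followed 24 h at 37 °C of compound exposure (23 nL pin transfer) in S16 Pmp22-F2sN Schwann cells, 500-1,000 per well.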
# NLuc saturating: inhibits NanoLuc at saturating substrate, PMP22 counter-screen. actives 4% (n = 690). Secreted NLuc enzyme (filtered S16 cell medium), Nano-Glo luminescence. shares compounds with PMP22 txn. Potency, µM (top dose mostly 57.5 µM), inactives show top-dose activity change, negative = inhibition, actives largely listed as inhibitors; also: potency is read from the fitted curve at half-maximal effect; % is scaled to controls: 0 for no effect and ±100 for the full control effect
# NLuc Km counter: NanoLuc inhibition at Km substrate, PMP22 artifact check | actives 5% (n = 690) | Potency, µM (highest dose often 57.5 µM), inactives show top-dose activity change, negative = inhibition, usual class: inhibitors | secreted NLuc enzyme, coelenterazine luminescence, Km conditions | AID 1508639 | shares compounds with PMP22 txn; also: potency is read from the fitted curve at half-maximal effect; % is scaled to controls: 0 for no effect and ±100 for the full control effect
# FLuc ctr PMP22: counter-screen for PMP22 expression modulators: firefly luciferase inhibition | 690 tested, under 10 active | Potency, µM (doses to about 57.5 µM), inactives show at the top dose activity, negative = inhibition, hits mostly inhibitors | purified P. pyralis FLuc, luminescence, 10 min | shares compounds with PMP22 txn; also: % of control where 0% means no effect
# Target sequence (P08659 whole entry, looked up): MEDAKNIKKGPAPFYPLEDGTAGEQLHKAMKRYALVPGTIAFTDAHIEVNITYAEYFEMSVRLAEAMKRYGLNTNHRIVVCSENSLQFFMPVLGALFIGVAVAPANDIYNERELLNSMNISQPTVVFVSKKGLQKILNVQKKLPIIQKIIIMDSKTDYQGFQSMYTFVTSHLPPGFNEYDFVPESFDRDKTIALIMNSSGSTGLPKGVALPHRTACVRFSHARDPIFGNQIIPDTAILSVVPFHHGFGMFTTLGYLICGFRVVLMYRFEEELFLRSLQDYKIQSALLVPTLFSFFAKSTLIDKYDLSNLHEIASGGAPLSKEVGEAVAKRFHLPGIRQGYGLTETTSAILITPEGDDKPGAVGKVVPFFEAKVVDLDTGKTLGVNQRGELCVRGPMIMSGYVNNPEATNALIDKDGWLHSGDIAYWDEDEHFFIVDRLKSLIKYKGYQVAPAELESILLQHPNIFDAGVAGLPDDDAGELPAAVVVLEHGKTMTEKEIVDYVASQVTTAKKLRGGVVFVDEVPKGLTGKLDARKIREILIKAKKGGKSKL
# S16 F2sN tox cnf: S16 Schwann cell cytotoxicity, confirmatory. actives 7% (n = 690). Potency, µM (doses to about 57.5 µM), inactives show at the highest dose activity change, negative = viability loss, actives largely listed as cytotoxic. AID 1508641. shares compounds with PMP22 txn. S16 Schwann cells viability, CellTiter-Glo ATP luminescence, 24 h; also: potency is read from the fitted curve at half-maximal effect; % is scaled to controls: 0 for no effect and ±100 for the full control effect
# PMP22 txn cnf: PMP22 transcription modulation, confirmatory; shares compounds with PMP22 txn; S16 Schwann cells Pmp22-F2sN, dual luciferase, 24 h; Potency, µM (doses to about 57.5 µM), for the others: at the top dose activity change, negative = inhibition, actives largely listed as inhibitors; actives 22% (n = 690); AID 1508646; active = clear falling dose curves in both reporters; inconclusive = both reporters move, but less clearly or upward; inactive = either reporter flat; the % is the FLuc reporter signal; also: potency is read from the fitted curve at half-maximal effect
# PMP22 prot conf: rat PMP22 protein level modulation, confirmatory. shares compounds with PMP22 txn. S16 Schwann cells Pmp22-HiBiT, luminescence, 48 h. Potency, µM (series often up to 27.9 µM), without a hit: at the highest dose activity change, negative = inhibition, actives largely listed as inhibitors. 95 tested, under 10 active. AID 1508647
# Target sequence (P25094 whole entry, looked up): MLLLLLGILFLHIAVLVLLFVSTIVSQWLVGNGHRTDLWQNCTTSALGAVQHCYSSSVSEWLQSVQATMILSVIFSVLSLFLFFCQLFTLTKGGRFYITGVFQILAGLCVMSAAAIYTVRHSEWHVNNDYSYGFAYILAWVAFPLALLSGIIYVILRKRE
# Active calls of the source: *; i = inactive; ? = inconclusive; . = no result given. Unless noted, calls follow the shape of the dose curve; as a rule, active = well fitted curve in the direction sought with a large enough effect; inconclusive = small, poorly fitted or top-dose-only effect, or another doubt; inactive = no such curve, though single readings can be large; an effect the other way counts as inactive or inconclusive.
SMILES,p53null 39C kill,PMP22 txn,pS6 MEF inh,OvCa metastasis,p53null 32C tox,S16 viability,NLuc saturating,NLuc Km counter,FLuc ctr PMP22,S16 F2sN tox cnf,PMP22 txn cnf,others
COc1ccccc1NC(=O)c1oc2ccccc2c1NC(=O)c1c(F)cccc1F,-15.1%,-24.0%,1.8%,-8.2%,-11.0%,-24.6%,.,.,.,.,.,
COc1ccc(-c2onc(C)c2C)cc1S(=O)(=O)Nc1cc(Cl)ccc1C,-2.2%,?,0.0%,-4.2%,12.6%,-17.2%,?,?,-3.3%,-16.0%,?,
CCOc1ccc2nc(N3CCN(C(=O)c4ccc(S(=O)(=O)CC)cc4)CC3)sc2c1,19.3%,-25.7%,-5.4%,-6.5%,-12.9%,-28.4%,.,.,.,.,.,
COc1ccc(C)cc1NS(=O)(=O)c1ccc(-c2cnc(C3CC3)o2)cc1,?,5.55µM*,-0.2%,i,5.5%,?,-9.3%,?,-0.9%,-25.7%,?,PMP22 prot conf=?
COCCCn1c(=N)c(C(=O)NCc2ccco2)cc2c(=O)n3cccc(C)c3nc21,15.4%,14.1µM*,2.4%,i,4.2%,5.7%,-7.5%,0.9%,1.5%,?,?,
O=C(Cn1ncc2c([nH]c3ccccc32)c1=O)Nc1cccc(C(F)(F)F)c1,-11.2%,20µM*,0.8%,-1.4%,-6.6%,-19.7%,-8.1%,4.0%,5.6%,-10.0%,-56.0%,
CCOC(=O)N1CCN(Cc2nc3cc(NC(=O)c4ccccc4[N+](=O)[O-])ccc3n2C(C)C)CC1,-3.6%,11.2µM*,0.6%,?,-8.1%,?,?,-4.5%,-4.8%,7.5%,-21.6%,
CCc1ccc(-n2c(SCc3cccc(F)c3)nc3[nH]ncc3c2=O)cc1,15.6%,15.8µM*,-5.9%,7.4%,37.1%,?,-17.8%,?,-2.9%,?,?,
O=[N+]([O-])c1ccc(Nc2ccccc2-c2ccccc2)c2nonc12,.,.,.,-6.4%,.,.,.,.,.,.,.,
CC1=Nc2cc(C(=O)NC3CCC(C)CC3)ccc2Sc2c(C)ccc(C)c21 (centres undefined),?,-115.6%,-10.5%,8.3%,26.7%,3.9%,.,.,.,.,.,
COc1cc(NC(=O)CC2C(=O)OCCN2Cc2ccccc2)cc(OC)c1 (centres undefined),.,-24.9%,-14.6%,i,.,-0.2%,.,.,.,.,.,
O[C@@H](CNC[C@H](O)[C@H]1CCc2cc(F)ccc2O1)[C@@H]1CCc2cc(F)ccc2O1,.,.,.,-6.1%,.,.,.,.,.,.,.,
NC[C@H]1O[C@H](O[C@@H]2[C@@H](O)[C@@H](O[C@H]3O[C@H](CO)[C@@H](O)[C@H](N)[C@@H]3O)[C@H](N)C[C@@H]2N)[C@H](O)[C@@H](O)[C@H]1O,.,.,.,1.3%,.,.,.,.,.,.,.,
COc1ccc(CCNC(=O)Cn2c(-c3cccs3)cc3cc(F)ccc32)cc1OC,5.7%,?,-9.7%,4.6%,?,8.9%,.,.,.,.,.,PMP22 prot conf=?
Cn1c(=O)oc2cc(S(=O)(=O)N3CCCC(C(=O)N4CCN(c5ccc(Cl)cc5)CC4)C3)ccc21 (centres undefined),-7.9%,5.12µM*,-2.1%,i,-6.5%,?,?,5.1%,2.3%,-22.3%,15.1µM*,PMP22 prot conf=?
O=C(Nc1ccc(F)cc1Cl)C1CCN(c2ncnc3c2nc2n3CCCCC2)CC1,-0.6%,17µM*,-3.2%,1.6%,0.0%,-24.7%,-18.7%,7.7%,-14.2%,-3.3%,?,
Cc1ccc(NC(=O)c2cc3c(s2)CCCC3)cc1S(=O)(=O)Nc1ccccc1Cl,8.7%,.,.,.,35.0%,.,.,.,.,.,.,
NC(=O)Nc1cc(-c2ccc(CN3CCOCC3)cc2)sc1C(N)=O,.,.,.,7.9%,.,.,.,.,.,.,.,
CCCC1=Nc2cc(C(=O)NC3CCCCC3)ccc2Sc2ccc(C)cc21,11.6%,0.897µM*,-2.5%,-7.5%,13.2%,-34.2%,-9.7%,3.0%,-8.2%,0.9%,2.89µM*,PMP22 prot conf=?
Cc1ccc(-n2nc3c(N4CCCC(C(=O)NCCc5ccccc5)C4)nnc(C)c3c2C)cc1 (centres undefined),-4.2%,?,-6.0%,?,8.7%,?,.,.,.,.,.,
COC(=O)[C@@H]1[C@H]2C[C@@H]3c4[nH]c5ccccc5c4CCN3C[C@@H]2CC[C@@H]1O,.,.,.,5.4%,.,.,.,.,.,.,.,
O=C(O)c1ccc2c(c1)nc(Nc1cccc(Cl)c1)c1ccncc12,.,.,.,-4.8%,.,.,.,.,.,.,.,
O=C(C1CC1)N1CC[C@@H](Cn2c(-c3ccc(-c4ccc5occc5c4)cc3)nc3cnccc32)C1,.,.,.,-9.4%,.,.,.,.,.,.,.,
CC(=O)ON=C1C(c2c(O)[nH]c3cc(Br)ccc23)=Nc2ccccc21,.,.,.,-20.1%,.,.,.,.,.,.,.,
Cc1ccc(C)c(Nc2nn3c(=O)c4ccc(C(=O)NCc5cccs5)cc4nc3s2)c1,-9.8%,13.4µM*,?,-9.2%,?,?,-13.1%,?,-0.7%,?,?,
c1ccc(-c2oc3ncnc(NC[C@@H]4CCCO4)c3c2-c2ccccc2)cc1,.,.,.,-0.8%,.,.,.,.,.,.,.,
